Nrf2 inh: Nrf2 qHTS screen for inhibitors; Potency, µM (highest dose often 46 µM), for the others: top-dose activity change, negative = inhibition, hits mostly inhibitors; A549 ARE-Fluc reporter, luciferase luminescence, 18-24 h; hit rate 2.1% among 360,000; further: potency means the concentration at half of the fitted maximal effect; on the % scale 0 is the no-effect control and ±100 the full control effect; nearly all actives have a fitted effect of over 60% in size
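A549 ARE_Fluc cells, 5000/well, 5% FBS OPTI-MEM; compounds in dose-response, 18-24 h at 37 °C/5% CO2; CellTiter-Fluor viability read (Ex 405/Em 525), then BugLite luciferase luminescence = Nrf2 activity.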
A549 tox-1: Nrf2 qHTS screen for inhibitors: counterscreen for cytotoxicity. Potency, µM (titrated, usually from 46 µM), for inactives: at the highest dose activity change, negative = cytotoxicity, usual class: inhibitors. A549 ARE-Fluc cells, CellTiter-Fluor viability, 18-24 h. AID 504648, 2011. hit rate 0.16% among 390,000; further: potency means the concentration at half of the fitted maximal effect; on the % scale 0 is the no-effect control and ±100 the full control effect
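Cytotoxicity counterscreen: CellTiter-Fluor fluorescence was measured in A549 ARE_Fluc cells after 18-24 h of compound exposure in a concentration series. The subsequent BugLite luminescent read reports ARE-luciferase activity.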
Mito fusion yeast: qHTS Assay for Small Molecule Inhibitors of Mitochondrial Division or Activators of Mitochondrial Fusion. AID 485298, 2010. hit rate 0.23% among 320,000. Potency, µM (titrated, usually from 46.1 µM), inactives show at the highest dose growth rescue (activation), hits mostly activators. S. cerevisiae fusion-defective mutant growth rescue, CellTiterGlo 48 h; further: potency means the concentration at half of the fitted maximal effect; % of control where 0% means no effect; nearly all actives have a fitted effect of over 45% in size
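Luminescent cell viability in 1536-well qHTS format served as the measure of rescued growth in ts fusion-mutant S. cerevisiae cultured on non-fermentable YPEG for 48 hours at 37C.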
Nrf2 activator: qHTS of Nrf2 Activators. AREc32 ARE-luciferase reporter (MCF7-derived line), luminescence, 24 h. Potency, µM (top dose mostly 46.1 µM), for the others: top-dose activation, most hits filed as activators. hit rate 0.31% among 410,000. AID 624171, 2012; further: potency means the concentration at half of the fitted maximal effect; % of control where 0% means no effect; nearly all actives have a fitted effect of over 65% in size
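Quantitative high-throughput format: AREc32 reporter cells, 1000 per well, received compound by pin transfer and were incubated 24 hr at 37 deg C, 5% CO2, before Steady-Glo luminescence detection.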
Glioma ERSR ind: qHTS for Inducers of the Endoplasmic Reticulum Stress Response (ERSR) in Human Glioma: qHTS; U87-MG GRP78 promoter luciferase reporter, 16 h; Potency, µM, inactives show top-dose activation, most hits filed as activators; hit rate 0.02% among 420,000; AID 602332, 2012; further: potency means the concentration at half of the fitted maximal effect; series mostly up to about 76 µM; % of control where 0% means no effect; nearly all actives have a fitted effect of over 35% in size
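Stably transfected U87-MG human glioma cells carrying a GRP78-based luminescent sensor were seeded at 1000 cells/well, pin-dosed with compounds and incubated 16 h. Luciferase reagent was then added, and end-point luminescence was read after 10 min at room temperature.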
miR-21 reporter: qHTS Assay for Modulators of miRNAs and/orActivators of miR-21 | HeLa miR-21 FLuc reporter, luciferase, 48 h | Potency, µM (top dose mostly 38.3 µM), for the others: top-dose activity change, positive = activation, usual class: activators | 340,000 tested, under 10 active;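 further: % of control where 0% means no effect; miR-21 action dims this reporter so a rising signal means less miR-21 action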
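Luminescence from a firefly luciferase reporter carrying a miR-21 binding site downstream, stably expressed under a CMV promoter in HeLa cells that make miR-21 endogenously, reports miRNA modulation after 48 h compound exposure up to approximately 40uM final.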
FLuc enzyme inh: Nrf2 qHTS screen for inhibitors: Purified Fluc Biochemical Counterscreen for Hit Validation; shares compounds with Nrf2 inh; purified firefly luciferase, luminescence inhibition; Potency, µM (top dose mostly 57.5 µM), for inactives: at the highest dose activity change, negative = inhibition, usual class: inhibitors; hit rate 4% among 1,400; further: potency means the concentration at half of the fitted maximal effect; on the % scale 0 is the no-effect control and ±100 the full control effect; nearly all actives have a fitted effect of over 65% in size
Target sequence (P08659 whole entry, looked up): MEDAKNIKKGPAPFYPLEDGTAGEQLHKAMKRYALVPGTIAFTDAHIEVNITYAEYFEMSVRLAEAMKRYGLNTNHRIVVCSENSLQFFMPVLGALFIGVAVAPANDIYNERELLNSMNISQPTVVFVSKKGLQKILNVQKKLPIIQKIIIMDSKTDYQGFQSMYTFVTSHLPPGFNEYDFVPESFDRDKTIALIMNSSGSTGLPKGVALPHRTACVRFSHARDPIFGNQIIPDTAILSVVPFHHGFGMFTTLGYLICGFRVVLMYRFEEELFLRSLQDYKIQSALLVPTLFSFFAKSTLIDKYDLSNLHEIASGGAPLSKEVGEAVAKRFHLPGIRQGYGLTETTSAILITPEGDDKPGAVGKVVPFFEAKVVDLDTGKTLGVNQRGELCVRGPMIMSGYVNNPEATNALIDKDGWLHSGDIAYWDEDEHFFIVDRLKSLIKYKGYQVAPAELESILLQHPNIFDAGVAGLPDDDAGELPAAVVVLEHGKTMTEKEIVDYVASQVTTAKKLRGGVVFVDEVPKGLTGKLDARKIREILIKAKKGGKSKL
A549 tox-2: Nrf2 qHTS screen for inhibitors: A549 ARE-Fluc Cytotoxicity Counterscreen for Hit Validation | Potency, µM (top dose mostly 46.1 µM), without a hit: at the highest dose activity change, negative = cytotoxicity, usual class: inhibitors | AID 720523, 2013 | shares compounds with Nrf2 inh | A549 ARE-Fluc cells, cytotoxicity counterscreen | hit rate 2% among 1,400;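 further: potency means the concentration at half of the fitted maximal effect; cells exposed to compounds for 18 to 24 hours; on the % scale 0 is the no-effect control and ±100 the full control effect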
Nrf2 ARE inh: Nrf2 qHTS screen for inhibitors: Nrf2 A549 ARE-Fluc Confirmation Assay for Hit Validation; shares compounds with Nrf2 inh; A549 ARE-firefly luciferase reporter, luminescence; Potency, µM (doses to about 46.1 µM), without a hit: at the highest dose activity change, negative = inhibition, usual class: inhibitors; hit rate 74% among 1,400; further: potency means the concentration at half of the fitted maximal effect; on the % scale 0 is the no-effect control and ±100 the full control effect; nearly all actives have a fitted effect of over 65% in size
* = called active by the depositor; ? = inconclusive; . = not tested or not shown; [ ] = remark or other dose. Rows were chosen to be rich in hits. Some 2.3% of all compounds tested hit in one or more screens of this group. The call rests on the fitted dose curve; in most records, active means well fitted curve in the direction sought with a large enough effect; inconclusive means small, poorly fitted or top-dose-only effect, or another doubt; inactive means no such curve, though single readings can be large; an effect the other way counts as inactive or inconclusive.

SMILES	Nrf2 inh	A549 tox-1	Mito fusion yeast	Nrf2 activator	Glioma ERSR ind	miR-21 reporter	FLuc enzyme inh	A549 tox-2	Nrf2 ARE inh
O=C(C1CCN(C2CC(=O)N(Cc3ccccc3)C2=O)CC1)N1CCCCCC1 (configuration not stated)	.	-0.1%	-13.0%	0.2%	-5.1%	2.2%	.	.	.
O=S(=O)(c1ccc2c(c1)OCCO2)N1CCC(c2nc3ccc(Cl)cc3[nH]2)CC1	4.61µM*	?	4.7%	4.0%	-4.2%	27.8%	-13.1%	-22.3%	10.3µM*
CCOC(=O)c1c(Nc2ccc(Cl)cc2)sc(/C=C2\C=Nc3ccccc32)c1O	1.46µM*	-7.4%[1.84 µM]	-0.7%	0.3%	-3.5%	-9.1%	-27.3%	?	4.11µM*
Cc1ccc2nc(C(F)(F)F)c(C#N)c(N)c2c1	3.66µM*	?	-5.9%	-1.9%	-3.6%	25.0%	-12.1%	-26.0%	7.31µM*
Cc1nnsc1C(=O)NC1CCCc2c1cnn2-c1ccc(F)cc1F (configuration not stated)	1.16µM*	-18.1%	-1.2%	1.9%	0.5%	16.7%	-14.6%	-8.9%	3.66µM*
COc1ccc(-c2c[n+]3c(n2-c2ccccc2)SCC3)cc1OC	-2.2%	-2.3%	2.9%	-0.1%	-4.0%	6.1%	.	.	.
COC(=O)C12OCC34C(CC5C(C)=C(O)C(=O)CC5(C)C3C(O)C1O)OC(=O)C(OC(=O)C=C(C)C)C24 (configuration not stated)	0.0164µM*	?	.	-0.8%	-5.6%	.	1.6%	?	0.0116µM*
COc1ccccc1CSc1nc2n(n1)C(c1ccccc1)C(C(=O)Nc1ccc(C)cc1)=C(C)N2 (configuration not stated)	-18.1%	-1.2%	.	1.7%	-0.9%	-0.1%	.	.	.
Cc1ccc(S(=O)(=O)c2ccc(Cl)cc2)cc1S(=O)(=O)N1CCOCC1	?	-7.4%	-19.6%	0.0%	-0.7%	0.0%	.	.	.
Cc1ccc(-n2ncc3c2CCCC3NC(=O)c2ocnc2C)cc1C (configuration not stated)	2.31µM*	-16.8%	1.1%	-0.3%	-2.7%	14.2%	-0.3%	-1.6%	3.26µM*
Cc1ccc(-c2c[n+]3c(n2-c2ccccc2)SCC3)cc1	2.31µM*	-15.8%	-4.2%	-1.2%	-6.2%	?	0.0%	-3.8%	10.3µM*
COc1ccc(-n2ccnc2SCC(=O)Nc2ccccc2)cc1	-17.8%	-1.5%	-1.2%	-1.0%	-8.3%	-7.5%	.	.	.
Cc1ccc2cc(CN(Cc3ccco3)C(=O)NCc3ccccc3)c(=O)[nH]c2c1C	?	-19.5%	10.0%	3.3%	-4.2%	0.1%	.	.	.
Cc1csc(/C(=N/OC(=O)c2ccco2)C(N)=O)n1	6.8%	14.7%	-1.8%	-0.5%	7.1%	-1.0%	.	.	.
C=CCn1cc(/C=C/c2cc[n+](C)cc2)c2ccccc21	2.31µM*	?	-5.5%	8.5%	-5.4%	?	0.9%	-28.8%	1.84µM*
COc1ccc(CC(=O)Nc2cc(S(=O)(=O)N3CCCCC3)ccc2C)cc1OC	4.11µM*	?	-6.9%	2.2%	-3.8%	21.5%	0.7%	-6.2%	7.31µM*
COc1ccccc1C(=O)NC(=S)Nc1ccc(Cc2ccncc2)cc1	5.8µM*	-13.7%	?	6.9%	-5.1%	6.6%	-1.0%	0.3%	20.6µM*
O=C(Nc1ccc2oc(-c3cccnc3)nc2c1)c1ccc(-c2cccc(OC(F)(F)F)c2)o1	1.46µM*	-2.8%	.	4.3%	-1.0%	20.1%	-23.9%	-8.8%	1.84µM*
COc1cccc(N2CC(=O)N(NC(=O)c3sc4nc(C)cc(C)c4c3N)CC2=O)c1	6.4%	1.9%	-5.3%	-0.3%	-3.7%	3.4%	.	.	.
O=S(=O)(c1ccccc1)N1CCC(O)(CSc2ccc(F)cc2)CC1	4.11µM*	?	-2.7%	-0.5%	-3.7%	22.5%	-0.3%	-7.4%	6.51µM*
O=S(=O)(c1ccccc1)N1CCC(O)(CSc2ccccc2)CC1	?	-11.3%	-3.2%	-0.3%	-3.7%	14.7%	.	.	.
C=C1C[C@H]2[C@@H]3C=C(C)C4=CC(=O)CC[C@]4(C)[C@H]3CC[C@]2(C)[C@@]1(OC(C)=O)C(C)=O	?	-5.1%	19.5%	0.5%	1.9%	.	-0.8%	-9.4%	0.164µM*
O=C(Nc1cc(C(F)(F)F)cc(C(F)(F)F)c1)c1cc(Cl)ccc1O	.	.	.	.	-4.8%	.	.	.	.
Cc1cc(C(=O)NC2CCCc3c2cnn3-c2cccc(C)c2C)n(C)n1 (configuration not stated)	0.206µM*	-20.7%	1.7%	0.2%	-1.6%	22.7%	-0.7%	?	0.0206µM*
Cc1cccc(NC(=O)N2CCC(n3c(C)nc4cccnc43)CC2)c1	.	-1.6%	.	9.4%	0.7%	-29.0%	.	.	.
O=S(=O)(c1ccc2c(c1)OCCO2)N1CCC(c2nc3ccccc3s2)CC1	3.26µM*	-0.3%[1.84 µM]	3.7%	-0.3%	-1.0%	-1.4%	-1.4%	-6.5%	-47.9%
CN1/C(=C/c2cc[n+](C)c3ccccc23)C=Cc2ccccc21	1.16µM*	20.6µM*	-6.5%	-0.4%	-7.6%	?	?	?	6.51µM*
COC(=O)c1cc(OC)c(OC)cc1NC(=O)c1cc(OC)cc(OC)c1	-0.9%	-0.2%	9.7%	0.3%	-5.8%	-0.4%	.	.	.
CCS(=O)(=O)c1ncc(Cl)c(C(=O)NCc2ccc(OC)cc2)n1	.	?	.	-5.3%	-10.8%	?	.	.	.
